Test [1] in a line: antimalarial activity against Dd2 strain (AID 2302;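 active means growth inhibition above 50% at the single 2 µM test dose, taken to imply half-maximal potency below 2 µM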;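 further: 0% = DMSO untreated growth and 100% = chloroquine plus artemisinin killed control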). The note with it: P. falciparum Dd2 in RBCs, LDH growth readout, 72 h; at 2 µM; stronger effect = higher value.
The nature of test [2]: HepG2 cytotoxicity, primary screen, cytotoxicity control for P. falciparum antimalarial project, cell-based, ATP luminescence (AID 2303;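 active means inhibition above 50%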;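 further: 0% = DMSO wells and 100% = digitonin-killed cells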). To be noted: HepG2 viability, 24-48 h, at 10 µM, stronger effect = higher value.
For test [3], the target named is L-lactate dehydrogenase (Plasmodium falciparum (isolate CDC / Honduras)) (UniProt Q27743). Put plainly: PfLDH activity inhibition – cell lysate, 3D7 strain, counter-screen for P. falciparum growth inhibition project (AID 2304).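 Further: 0% = vehicle and 100% = reference inhibitor.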 To be noted: P. falciparum 3D7 crude extract, LDH APAD/NBT absorbance; at 2 µM; stronger effect = higher value. Background: The purpose of a counterscreen is to sort out artefacts and off-target activity.

Test [4] in a line: inhibition of 3D7 malaria parasite growth – strain 3D7 (AID 2306).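 Further: 0% = DMSO wells and 100% = chloroquine plus artemisinin control wells.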 To be noted: P. falciparum 3D7 erythrocytic growth, LDH absorbance, 72 h; at 2 µM; stronger effect = higher value.
The target in test [5] is Calcium-dependent protein kinase 1 (Plasmodium falciparum (isolate 3D7)) (UniProt P62344). Put plainly: PfCDPK1 kinase inhibitors, biochemical, TCAMS library (AID 1159585; cut-off not given, nearly all actives have IC50 up to about 0.98 µM;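 further: inhibitors leave more ATP so luminescence rises with inhibition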). The note with it: recombinant PfCDPK1, Kinase-Glo ATP depletion luminescence. Background: Kinase-Glo reads ATP consumption through a luciferase reaction.
Test [6] deals with Plasmodium falciparum protein kinase 6 (PK6, PF3D7_1337100) (UniProt Q8IDW1). Put plainly: PfPK6 kinase inhibitors, biochemical, TCAMS library (AID 1159586). To be noted: recombinant PfPK6, Kinase-Glo ATP depletion luminescence.
Test [7] concerns the target Protein kinase 7 (PK7), Plasmodium falciparum 3D7 (PF3D7_0213400) (UniProt Q7YTF7). Put plainly: inhibition of Plasmodium PK7 catalytic activity – biochemical, TCAMS antimalarial set, Kinase-Glo luminescence (AID 1159587). To be noted: recombinant PfPK7, Kinase-Glo ATP depletion luminescence.
Test [8] concerns the target Calcium-dependent protein kinase 4 (Plasmodium falciparum (isolate 3D7)) (UniProt Q8IBS5). Put plainly: PfCDPK4 kinase inhibitors, biochemical, TCAMS library (AID 1159588; cut-off not given, nearly all actives have IC50 up to about 0.91 µM). The note with it: recombinant PfCDPK4, Kinase-Glo ATP depletion luminescence.

Unmarked numbers belong to inactive results. For some of these results: Potency and affinity values are given separately. The source made the active and inactive calls. Unless noted, how the calls were made is not given here.

Chain of Calcium-dependent protein kinase 4 (Plasmodium falciparum (isolate 3D7)) (Q8IBS5 whole entry, looked up): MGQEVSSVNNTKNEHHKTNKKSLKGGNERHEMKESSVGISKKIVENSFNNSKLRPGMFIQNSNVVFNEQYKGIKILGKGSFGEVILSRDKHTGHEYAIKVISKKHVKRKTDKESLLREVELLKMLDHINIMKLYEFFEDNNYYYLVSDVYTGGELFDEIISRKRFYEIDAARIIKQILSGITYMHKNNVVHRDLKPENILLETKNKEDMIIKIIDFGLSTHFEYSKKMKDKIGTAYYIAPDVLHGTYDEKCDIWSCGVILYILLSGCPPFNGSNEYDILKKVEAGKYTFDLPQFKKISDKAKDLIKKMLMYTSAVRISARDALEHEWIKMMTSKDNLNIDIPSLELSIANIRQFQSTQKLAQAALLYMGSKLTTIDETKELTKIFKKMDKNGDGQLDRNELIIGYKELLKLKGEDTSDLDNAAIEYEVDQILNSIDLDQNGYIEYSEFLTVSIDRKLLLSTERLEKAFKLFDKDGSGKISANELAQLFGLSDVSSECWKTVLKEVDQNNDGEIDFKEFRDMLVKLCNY
Chain of Protein kinase 7 (PK7), Plasmodium falciparum 3D7 (PF3D7_0213400) (Q7YTF7 1-343): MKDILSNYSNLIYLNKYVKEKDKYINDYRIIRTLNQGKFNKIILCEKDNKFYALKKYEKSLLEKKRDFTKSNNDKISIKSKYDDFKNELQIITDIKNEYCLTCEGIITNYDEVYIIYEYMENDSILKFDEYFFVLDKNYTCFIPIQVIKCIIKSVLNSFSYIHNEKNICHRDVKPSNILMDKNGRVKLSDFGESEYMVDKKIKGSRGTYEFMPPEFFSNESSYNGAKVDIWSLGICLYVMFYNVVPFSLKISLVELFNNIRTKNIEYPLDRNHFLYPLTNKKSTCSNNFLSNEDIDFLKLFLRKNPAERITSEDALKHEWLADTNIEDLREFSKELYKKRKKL
Chain of L-lactate dehydrogenase (Plasmodium falciparum (isolate CDC / Honduras)) (Q27743 whole entry, looked up): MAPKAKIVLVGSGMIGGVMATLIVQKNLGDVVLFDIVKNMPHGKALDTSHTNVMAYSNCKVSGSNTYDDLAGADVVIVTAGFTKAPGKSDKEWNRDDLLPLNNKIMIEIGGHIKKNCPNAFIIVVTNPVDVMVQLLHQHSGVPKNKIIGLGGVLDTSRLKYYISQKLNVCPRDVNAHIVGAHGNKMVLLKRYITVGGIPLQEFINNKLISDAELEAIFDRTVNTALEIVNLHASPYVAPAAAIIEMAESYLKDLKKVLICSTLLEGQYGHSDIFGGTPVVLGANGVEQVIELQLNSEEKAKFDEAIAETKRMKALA
Chain of Plasmodium falciparum protein kinase 6 (PK6, PF3D7_1337100) (Q8IDW1 1-305): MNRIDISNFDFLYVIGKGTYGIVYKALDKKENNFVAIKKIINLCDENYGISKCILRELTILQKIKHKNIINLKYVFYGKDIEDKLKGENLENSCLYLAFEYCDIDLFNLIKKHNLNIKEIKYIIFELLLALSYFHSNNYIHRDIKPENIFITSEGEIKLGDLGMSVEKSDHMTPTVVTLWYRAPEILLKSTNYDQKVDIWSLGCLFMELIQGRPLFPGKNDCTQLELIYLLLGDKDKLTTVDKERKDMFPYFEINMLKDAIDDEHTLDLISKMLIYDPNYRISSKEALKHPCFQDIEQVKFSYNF
Chain of Calcium-dependent protein kinase 1 (Plasmodium falciparum (isolate 3D7)) (P62344 whole entry, looked up): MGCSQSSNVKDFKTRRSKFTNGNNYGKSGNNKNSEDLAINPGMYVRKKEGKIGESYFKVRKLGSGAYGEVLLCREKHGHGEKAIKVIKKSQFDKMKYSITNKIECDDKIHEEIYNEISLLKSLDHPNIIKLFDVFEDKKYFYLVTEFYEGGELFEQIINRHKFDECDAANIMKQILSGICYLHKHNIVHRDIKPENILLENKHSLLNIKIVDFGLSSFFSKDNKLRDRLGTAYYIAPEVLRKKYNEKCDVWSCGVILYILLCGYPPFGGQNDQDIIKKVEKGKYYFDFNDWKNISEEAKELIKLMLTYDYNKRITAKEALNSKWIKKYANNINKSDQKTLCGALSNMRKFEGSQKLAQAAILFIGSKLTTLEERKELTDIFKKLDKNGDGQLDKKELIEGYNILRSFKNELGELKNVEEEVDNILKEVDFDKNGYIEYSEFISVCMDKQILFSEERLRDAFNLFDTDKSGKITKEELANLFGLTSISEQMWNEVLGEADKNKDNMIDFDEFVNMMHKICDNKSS

As for `CC(C)CCn1c(Sc2ccc(C#N)c([N+](=O)[O-])c2)nnc1-c1ccc(Cl)cc1`, the growth inhibition in test [1] was 39%; in test [4], 90% (active). Also, the inhibition is 25% in test [2] and -1% in test [3]. Further, the outcome in test [5], in test [6], in test [7] and in test [8] was inactive.
With `CNc1nc(Nc2ccccc2C)nc2ccccc12`, the growth inhibition is 81% (active) in test [1] and 101% (active) in test [4]. Also, the values for the inhibition in test [2] and in test [3] were 17% and -1%, respectively. Also, the outcome in test [5], in test [6], in test [7] and in test [8] was inactive.
Take `FC(F)(F)c1ccc2nc(-c3ccc(-c4cccc(CNCc5cnn(-c6ccccc6)n5)c4)cc3)[nH]c2c1`: the growth inhibition in test [1] was 83% (active); in test [4], 99% (active). Further, the inhibition was 19% in test [2] and -1% in test [3]. The result in test [5], in test [6], in test [7] and in test [8] was inactive.
Turning to `Cc1cc(NC(=O)NCCN2CCC(NC(=O)c3ccc(C(F)(F)F)cc3)CC2)c2ccccc2n1`, the growth inhibition is 75% (active) in test [1] and 98% (active) in test [4]. The values for the inhibition in test [2] and in test [3] were 3% and -3%, respectively. Also, the result in test [5], in test [6], in test [7] and in test [8] was inactive.
`CC(CCON1C(N)=NC(N)=NC1(C)C)c1ccc(Cl)cc1` (stereo not given): the growth inhibition was 97% (active) in test [1] and 93% (active) in test [4]. Besides, the inhibition in test [2] is 64% (active); in test [3], -5%. Moreover, the outcome in test [5], in test [6], in test [7] and in test [8] was inactive.
For `CCOc1c(CNCCCNc2cc(=O)c3ccccc3[nH]2)cc(Br)cc1OC`, the growth inhibition in test [1] is 18%; in test [4] it was 80% (active). Besides, the inhibition is 10% in test [2] and -9% in test [3]. Further, the outcome in test [5], in test [6], in test [7] and in test [8] was inactive.
For `Nc1nc(N)c2c(ccc3c2ccn3C2CCCCC2)n1`, the values for the growth inhibition in test [1] and in test [4] were 46% and 97% (active), respectively. In addition, the values for the inhibition in test [2] and in test [3] were 67% (active) and 0%, respectively. Moreover, the result in test [5], in test [6], in test [7] and in test [8] was inactive.
As to `CCOCc1cn(CC(=O)c2ccc(-c3ccccc3)cc2)c(C)nc1=N`, the values for the growth inhibition in test [1] and in test [4] were 72% (active) and 93% (active), respectively. Further, the figures for the inhibition in test [2] and in test [3] were 13% and 5%, respectively. The result in test [5], in test [6], in test [7] and in test [8] was inactive.
`COc1ccc(CCNC(=O)c2cc(C)ccc2O)cc1-c1ccc(C(C)(C)C)cc1`: the growth inhibition in test [1] is 94% (active); in test [4] it was 97% (active). Further, the inhibition in test [2] is 1%; in test [3] it was -6%. For the same molecule, the outcome in test [5], in test [6], in test [7] and in test [8] was inactive.
Regarding `O=C(NC1CC1)C1CCN(Cc2cc3ccccc3n2Cc2ccc(Cl)cc2)CC1`, the growth inhibition in test [1] is 96% (active); in test [4], 95% (active). Besides, the inhibition was 16% in test [2] and -1% in test [3]. The outcome in test [5], in test [6], in test [7] and in test [8] was inactive.
Turning to `COc1cc2ccccc2cc1CNCCCCCCNCc1cc2ccccc2cc1OC`, the growth inhibition was 24% in test [1] and 101% (active) in test [4]. Also, the inhibition is 98% (active) in test [2] and 6% in test [3]. For the same molecule, the result in test [5], in test [6], in test [7] and in test [8] was inactive.
Turning to `COc1ccc2c(c1)CCCC2C(C)NCC(O)c1cccc(C(F)(F)F)c1` (stereo not given), the growth inhibition in test [1] and in test [4] was 99% (active) in each case. The inhibition in test [2] is 3%; in test [3], -3%. Moreover, the result in test [5], in test [6], in test [7] and in test [8] was inactive.
On to `CC(=O)Nc1nc(C(=O)Nc2cccc(-c3ccc(-c4nc5c(C)cccc5[nH]4)cc3)c2)cs1`, for which the growth inhibition in test [1] was 61% (active); in test [4], 100% (active). Further, the inhibition in test [2] was 100% (active); in test [3], -3%. Besides, the result in test [5], in test [6], in test [7] and in test [8] was inactive.
`CN(C)CCN(C)Cc1ccc(-c2cccc(NC(=O)c3cccc(C#N)c3)c2)cc1`: the growth inhibition is 11% in test [1] and 94% (active) in test [4]. Further, the inhibition in test [2] is 23%; in test [3], -4%. Also, the outcome in test [5], in test [6], in test [7] and in test [8] was inactive.
With `COc1cc2nc(N3CCC(C(N)=O)CC3)nc(NCc3ccccc3)c2cc1OC`, the values for the growth inhibition in test [1] and in test [4] were 23% and 100% (active), respectively. Further, the values for the inhibition in test [2] and in test [3] were 23% and -7%, respectively. For the same molecule, the outcome in test [5], in test [6], in test [7] and in test [8] was inactive.
With `O=C(c1ccc(-c2ccc(-c3nc4ccc(C(F)(F)F)cc4[nH]3)s2)cc1)N1CCCCC1CN1CCC(O)C1` (stereo not given), the values for the growth inhibition in test [1] and in test [4] were 80% (active) and 92% (active), respectively. The results for the inhibition in test [2] and in test [3] were 90% (active) and 3%, respectively. The result in test [5], in test [6], in test [7] and in test [8] was inactive.
On to `O=C1NC(=S)NC1=CC=Cc1ccc([N+](=O)[O-])o1`, for which the values for the growth inhibition in test [1] and in test [4] were 30% and 82% (active), respectively. For the same molecule, the figures for the inhibition in test [2] and in test [3] were 7% and 2%, respectively. For the same molecule, the outcome in test [5], in test [6], in test [7] and in test [8] was inactive.
For `O=C(Cn1cc(C(F)(F)F)cc(Cl)c1=O)N1CCN(S(=O)(=O)c2ccc(Cl)cc2)CC1`, the growth inhibition was 69% (active) in test [1] and 99% (active) in test [4]. Further, the inhibition is 14% in test [2] and 0% in test [3]. Moreover, the result in test [5], in test [6], in test [7] and in test [8] was inactive.
Turning to `Cc1cc(NC(=O)c2coc3cc(F)c(N4C[C@@H](C)N(C)[C@@H](C)C4)cc23)ccc1-n1ccnc1`, the values for the growth inhibition in test [1] and in test [4] were 42% and 96% (active), respectively. Also, the inhibition in test [2] was -9%; in test [3] it was -3%. For the same molecule, the result in test [5], in test [6], in test [7] and in test [8] was inactive.
In the case of `Cc1cccc2[nH]c(-c3cccc(-c4cccc(NC(=O)C(C)CN5CCN(C)CC5)c4)c3)nc12` (stereo not given), the growth inhibition in test [1] and in test [4] was 99% (active) each time. The inhibition was 17% in test [2] and 1% in test [3]. Moreover, the result in test [5], in test [6], in test [7] and in test [8] was inactive.

The term inhibition denotes the change of the read-out against control, counted positive when it falls.

The values are drawn from PubChem BioAssay.
